SMILES strings stand for the structures. “And” between values parts separate entries of the source, which are not always exact repeats. Equal values may be shown once. Records with an inconclusive call do not appear. The source made the active and inactive calls. Calls follow the shape of the dose curve; as a rule, active = well fitted inhibition curve with a large enough effect; inconclusive = small, poorly fitted or top-dose-only effect; inactive = flat fitted curve, though single readings scatter.

Our source for the max response, Potency and outcome values is PubChem BioAssay (NCATS).
% is scaled to controls: 0 for no effect and ±100 for the full control effect; potency is read from the fitted curve at half-maximal effect.

The first experiment has as its system CRL-7250. Briefly: Cytotoxic Profiling of Annotated Libraries Using Quantitative High-Throughput Screening (AID 1296008). Also: nearly all actives have a fitted effect of over 60% in size. The note with it: Five cell lines viability, CellTiter-Glo ATP luminescence, 48-72 h; max response: hits give low values. The gist of the method:
(§1)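 Compounds were pin-transferred onto cells and incubated 48 or 72 hr at 37 degree Celsius, 95% humidity. CellTiter-Glo was added, plates sat 10 min at room temperature, then ATP-coupled luminescence was imaged as the viability read-out.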
With `S=C(SSC(=S)N1CCCCC1)N1CCCCC1`, the max response is -1.9% (inactive).
Take `C[C@](O)(COc1ccc(C#N)cc1)C(=O)Nc1ccc(C#N)c(C(F)(F)F)c1`: the max response was -6.61% (inactive).
On to `C[C@@]12OC(=O)[C@]1([C@@H](O)[C@@H]1C=CCCC1)NC(=O)[C@H]2CCCl`, for which the Potency is 0.209 µM (active).
Consider `CC=C(C)C(=O)O[C@H]1C(C)=C2[C@@H]3OC(=O)[C@@](C)(O)[C@@]3(O)[C@@H](OC(=O)CCC)C[C@](C)(OC(C)=O)[C@@H]2[C@@H]1OC(=O)CCCCCCC`, for which the Potency was 0.148 µM (active).
Regarding `CC[C@H]1C=CC=CC[C@@H](C)[C@H](O)[C@@](C)(O)C(=O)[C@@H](C)[C@H](O)[C@@H](C)C(=O)[C@@H](C)[C@H](O)[C@@H](C)C=CC(=O)O[C@@H]2[C@@H](C)[C@H](CC1)O[C@]1(CC[C@H](C)[C@H](C[C@@H](C)O)O1)[C@H]2C`, the Potency was 18.7 µM (active).
Regarding `COc1ccc(C(=O)c2c(C)n(CCN3CCOCC3)c3cc(I)ccc23)cc1`, the max response is 4.04% (inactive).
On to `C[C@@H]1O[C@@H](O[C@@H]2C=C3CC[C@@H]4[C@@H](CC[C@]5(C)[C@H](c6ccc(=O)oc6)CC[C@@]45O)[C@@]3(C)CC2)[C@H](O)[C@H](O)[C@H]1O`, for which the Potency is 0.0118 µM (active).
Turning to `COCC1(CO)C(=O)C2CCN1CC2` (centres undefined), the max response is -4.01% (inactive).
`Nc1ccc(Cl)cc1`: the max response is -5.83% (inactive).
On to `O=C(Nc1ccccc1-c1ccc(Cl)cc1)c1cccnc1Cl`, for which the max response is -3.67% (inactive).
Turning to `CS(=O)(=O)c1ccc(C(=O)C2C(=O)CCCC2=O)c([N+](=O)[O-])c1`, the max response is -5.31% (inactive).
On to `O=C(O)c1cc(Oc2ccc(C(F)(F)F)cc2Cl)ccc1[N+](=O)[O-]`, for which the max response is -0.373% (inactive).
Same read-out and setting: as for `O=[N+]([O-])c1ncc[nH]1`, the figure is -4.09% (inactive); as for `CC(Cc1ccc(O)cc1)NCC(O)c1cc(O)cc(O)c1` (centres undefined), 3.52% (inactive); as for `Nc1ccc(Cl)cc1N`, -5.38% (inactive).
Still for that read-out and setting: the value for `Oc1ccc2c3c1O[C@H]1[C@@H](O)C=C[C@H]4[C@@H](C2)NCC[C@@]341` was -20.7% (inactive); that for `Fc1cc(Br)ccc1CBr` was -5.31% (inactive).
Consider `CO/C=C(/C(=O)OC)c1ccccc1Oc1cc(Oc2ccccc2C#N)ncn1`, for which the Potency was 19.3 µM (active).
Take `CC1(C)CC/C(=C/c2ccc(Cl)cc2)C1(O)Cn1cncn1` (centres undefined): the max response is -5.73% (inactive).
For the molecule `Cc1c(C(=O)Nc2cccc(C(F)(F)F)c2)cc(-c2ccccc2)n1CCCN1CCOCC1`, the max response is -26% (inactive) and -3.59% (inactive).
As to `CCCN1CCO[C@@H]2c3cc(O)ccc3OC[C@@H]21`, the max response was -5.49% (inactive).
As for `C#C[C@]1(O)C=C[C@@H]2[C@@H]3CCC4=CC(=O)CC[C@@H]4[C@H]3CC[C@@]21CC`, the max response was -4.4% (inactive).
On to `C[C@H]1CCCC=CC2C[C@H](O)C[C@@H]2[C@H](O)C=CC(=O)O1` (some centres undefined), for which the max response was -95.9% (inactive).
As for `COC(=O)c1cncn1C(C)c1ccccc1` (centres undefined), the max response was -11.1% (inactive).
Same read-out and setting: as for `COCCOCCO`, the figure is -4.64% (inactive); as for `CCCCOC(=O)c1ccccc1C(=O)OCc1ccccc1`, -23.3% (inactive).
Turning to `C=C[C@@H]1CN2CCC1C[C@H]2[C@H](O)c1ccnc2ccccc12` (some centres undefined), the call was inactive.
As for `O=S(=O)(O)C(F)(F)C(F)(F)C(F)(F)C(F)(F)C(F)(F)C(F)(F)C(F)(F)C(F)(F)F`, the max response was -8.73% (inactive).
For the molecule `CC(C)Oc1cccc(NC(=O)c2ccccc2C(F)(F)F)c1`, the Potency is 54.5 µM (active).

The next experiment concerns HEK293. The description is as above. Conditions: Five cell lines viability, CellTiter-Glo ATP luminescence, 48-72 h; max response: hits give low values. An outline of the steps: as §1
(In general: In ATP-based viability assays light output follows the ATP content of the culture.)
Take `O=[N+]([O-])c1c2ccccc2cc2ccccc12`: the max response is -16% (inactive).
With `COC1=CC(C)=C[C@@H](C)[C@@H](O)[C@@H](C)CC(C)=CC=C[C@H](OC)[C@H]([C@@H](C)[C@@H](O)[C@H](C)[C@@]2(O)C[C@@H](O)[C@H](C)[C@@H](C(C)C)O2)OC1=O`, the Potency is 0.0118 µM (active).
On to `N#C[C@H](O[C@@H]1O[C@H](CO[C@@H]2O[C@H](CO)[C@H](O)[C@H](O)[C@H]2O)[C@H](O)[C@H](O)[C@H]1O)c1ccccc1`, for which the Potency is 23.5 µM (active).
Consider `CCO/N=C(\CC)C1=C(O)CC(c2c(C)cc(C)cc2C)CC1=O` (centres undefined), for which the Potency is 24.3 µM (active).
Regarding `O=C(O)CNC(=O)c1c(O)c2ccccc2n(Cc2ccccc2)c1=O`, the max response was 1.22% (inactive) and the call was inactive.
Turning to `CC=C(C)C(=O)N[C@@H](c1ccccc1)[C@@H](O)C(=O)O[C@H]1C[C@@]2(O)[C@@H](OC(=O)c3ccccc3)[C@@H]3[C@]4(OC(C)=O)CO[C@@H]4C[C@H](O)[C@@]3(C)C(=O)[C@H](OC(C)=O)C(=C1C)C2(C)C`, the max response is -78.1% (inactive).
For `CC[C@@H]1[C@@H](C)O[C@@](O)([C@@H](C)[C@H](O)[C@H](C)[C@H]2OC(=O)C=CC=C[C@@H](C)[C@@H]([C@@H](C)[C@@H](O)[C@H](C)[C@@]3(O)C[C@H](O[C@H]4C[C@H](O)[C@H](O)[C@H](C)O4)[C@H](CC)[C@@H](C)O3)OC(=O)C=CC=C[C@@H]2C)C[C@H]1O[C@H]1C[C@H](O)[C@H](O)[C@H](C)O1`, the Potency is 1.18 µM (active).
As to `CC(=Cc1csc(C)n1)[C@@H]1C[C@H]2O[C@@H]2CCC[C@H](C)[C@@H](O)[C@@H](C)C(=O)C(C)(C)[C@@H](O)CC(=O)O1`, the max response is -79% (inactive).
`CC1=C(O)C(=O)C=C2C1=CC=C1[C@@]2(C)CC[C@@]2(C)[C@@H]3C[C@](C)(C(=O)O)CC[C@]3(C)CC[C@]12C`: the Potency is 1.48 µM (active).
